“And” between values parts separate entries of the source, which are not always exact repeats. Equal values may be shown once. The campaign covered roughly 5,500 compounds. About 2,000 (36%) were called active. About 18% were inconclusive and are not listed. Cut-off read from the data, not from the text of the source: active = normalized growth mostly below about 0.91 (no sharp cut-off); inconclusive = no clear call, values can overlap the other calls; inactive = mostly above about 0.92. The list shows a part of the results.
Experiment: chemical genetic growth profiling, strain panel (AID 1159580);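 note: tested at 20 µM; growth read once vehicle control cultures reached saturation at 30 °C; 1 = growth at the plate median or of vehicle wells; lower values mean less growth of the strain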
Settings: S. cerevisiae deletion strains, growth OD

Measured: normalized growth

COc1cc([C@@H]2c3cc4c(cc3C(OC3O[C@@H]5COC(C)O[C@H]5[C@H](O)[C@H]3O)C3COC(=O)[C@@H]32)OCO4)cc(OC)c1O (some centres undefined)
inactive: locus YAL021C, strain ccr4, stronger effect = lower value 1.03 | locus YAL026C, strain drs2, stronger effect = lower value 1.05 | locus YAL030W, strain snc1, stronger effect = lower value 1.05 | locus YBL061C, strain skt5, stronger effect = lower value 1.02 | locus YBR009C, strain hhf1, stronger effect = lower value 1.01 | locus YBR021W, strain FUR4, stronger effect = lower value 0.961 | locus YBR023C, strain chs3, stronger effect = lower value 1.03 | locus YBR171W, strain sec66, stronger effect = lower value 1.07 | locus YBR229C, strain ROT2, stronger effect = lower value 1.01 | locus YBR231C, strain swc5, stronger effect = lower value 1.03 | locus YBR279W, strain paf1, stronger effect = lower value 1.02 | locus YCL011C, strain gbp2, stronger effect = lower value 1.04 | locus YCL016C, strain dcc1, stronger effect = lower value 1.02 | locus YCL029C, strain bik1, stronger effect = lower value 0.989 | locus YCL069W, strain vba3, stronger effect = lower value 1.05 | locus YCR088W, strain abp1, stronger effect = lower value 1.04 | locus YDL005C, strain med2, stronger effect = lower value 1.02 | locus YDL035C, strain GPR1, stronger effect = lower value 0.996 | locus YDL040C, strain nat1, stronger effect = lower value 1.03 | locus YDL074C, strain BRE1, stronger effect = lower value 0.947 | locus YDL101C, strain DUN1, stronger effect = lower value 1 | locus YDL134C, strain PPH21, stronger effect = lower value 1.01 | locus YDL185W, strain tfp1, stronger effect = lower value 0.979 | locus YDL192W, strain arf1, stronger effect = lower value 0.991 | locus YDR001C, strain nth1, stronger effect = lower value 1.02 | locus YDR069C, strain doa4, stronger effect = lower value 1.04 | locus YDR101C, strain arx1, stronger effect = lower value 0.981 | locus YDR137W, strain rgp1, stronger effect = lower value 1.06 | locus YDR159W, strain sac3, stronger effect = lower value 0.987 | locus YDR162C, strain NBP2, stronger effect = lower value 1.03 | locus YDR195W, strain ref2 1.03 | locus YDR297W, strain sur2, stronger effect = lower value 1.02 | locus YDR318W, strain mcm21, stronger effect = lower value 1.01 | locus YDR334W, strain swr1, stronger effect = lower value 1.06 | locus YDR335W, strain msn5, stronger effect = lower value 1.05 | locus YDR388W, stronger effect = lower value 1 | locus YDR392W, strain spt3, stronger effect = lower value 0.948 | locus YDR502C, strain sam2, stronger effect = lower value 0.974 | locus YEL003W, strain gim4, stronger effect = lower value 1.04 | locus YEL037C, strain rad23, stronger effect = lower value 1.05 | locus YEL061C, strain CIN8 (second series), stronger effect = lower value 1.03 | locus YEL061C, strain CIN8, stronger effect = lower value 1.01 | locus YER015W, strain faa2, stronger effect = lower value 1.03 | locus YER016W, strain bim1, stronger effect = lower value 1.03 | locus YER110C, stronger effect = lower value 0.993 | locus YER111C, strain swi4, stronger effect = lower value 1.03 | locus YER155C, strain BEM2 (second series), stronger effect = lower value 1.05 | locus YER155C, strain BEM2, stronger effect = lower value 0.981 | locus YER167W, strain BCK2, stronger effect = lower value 0.998 | locus YFR010W, strain ubp6, stronger effect = lower value 1.02 | locus YGL078C, strain dbp3, stronger effect = lower value 0.976 | locus YGL086W, strain mad1, stronger effect = lower value 0.965 | locus YGL167C, strain pmr1, stronger effect = lower value 1.05 | locus YGL173C, strain kem1, stronger effect = lower value 1.02 | locus YGL227W, strain vid30, stronger effect = lower value 1.03 | locus YGL240W, strain doc1, stronger effect = lower value 0.994 | locus YGL248W, strain PDE1, stronger effect = lower value 1.01 | locus YGL253W, strain hxk2, stronger effect = lower value 1.05 | locus YGR078C, strain PAC10, stronger effect = lower value 1.01 | locus YGR135W, strain pre9, stronger effect = lower value 1.02 | locus YGR252W, strain gcn5, stronger effect = lower value 1.02 | locus YHR013C, strain ard1, stronger effect = lower value 1.04 | locus YHR027C, strain rpn1, stronger effect = lower value 1.01 | locus YHR030C, strain SLT2, stronger effect = lower value 0.998 and 1.06 | locus YHR079C, strain IRE1 (second series), stronger effect = lower value 0.992 | locus YHR079C, strain IRE1, stronger effect = lower value 1.12 | locus YHR094C, strain hxt1, stronger effect = lower value 0.995 | locus YHR129C, strain ARP1, stronger effect = lower value 0.998 | locus YHR142W, strain chs7, stronger effect = lower value 1.06 | locus YHR200W, strain rpn10, stronger effect = lower value 1 | locus YIL066C, strain RNR3, stronger effect = lower value 0.997 | locus YIL073C, strain SPO22, stronger effect = lower value 0.958 | locus YIL125W, strain kgd1, stronger effect = lower value 0.997 | locus YIR030C, strain dcg1, stronger effect = lower value 0.995 | locus YJL092W, strain hpr5, stronger effect = lower value 1.04 | locus YJL095W, strain BCK1 (second series), stronger effect = lower value 1.03 | locus YJL095W, strain BCK1, stronger effect = lower value 1.03 and 1.06 | locus YJL115W, strain asf1, stronger effect = lower value 1.04 | locus YJL129C, strain trk1, stronger effect = lower value 1.05 | locus YJL134W, strain LCB3, stronger effect = lower value 0.998 | locus YJL154C, strain vps35, stronger effect = lower value 1.02 | locus YJL164C, strain tpk1, stronger effect = lower value 1.05 | locus YJL166W, strain qcr8, stronger effect = lower value 1.02 | locus YJL168C, strain set2, stronger effect = lower value 0.998 | locus YJL187C, strain SWE1 (second series), stronger effect = lower value 1 | locus YJR043C, strain POL32, stronger effect = lower value 0.992 | locus YJR066W, strain TOR1, stronger effect = lower value 0.995 | locus YKL009W, strain mrt4, stronger effect = lower value 1.06 | locus YKL068W, stronger effect = lower value 0.995 | locus YKL085W, strain MDH1 (second series), stronger effect = lower value 1.01 | locus YKL085W, strain MDH1, stronger effect = lower value 1.01 | locus YKL160W, strain elf1, stronger effect = lower value 1.02 | locus YKL190W, strain CNB1, stronger effect = lower value 1.02 | locus YKR001C, strain vps1, stronger effect = lower value 1.01 | locus YKR026C, strain gcn3, stronger effect = lower value 1.04 | locus YKR091W, strain srl3, stronger effect = lower value 1.03 | locus YLL001W, strain dnm1, stronger effect = lower value 1.04 | locus YLL026W, stronger effect = lower value 1.04 | locus YLL041C, strain sdh2, stronger effect = lower value 1.02 | locus YLR027C, strain aat2, stronger effect = lower value 1.05 | locus YLR039C, strain RIC1, stronger effect = lower value 1.01 | locus YLR058C, strain SHM2, stronger effect = lower value 1.02 | locus YLR102C, strain apc9, stronger effect = lower value 0.999 | locus YLR113W, strain HOG1, stronger effect = lower value 1.06 | locus YLR221C, strain rsa3, stronger effect = lower value 1.04 | locus YLR258W, strain gsy2, stronger effect = lower value 1.03 | locus YLR262C, strain YPT6 (second series), stronger effect = lower value 1.05 | locus YLR262C, strain YPT6, stronger effect = lower value 1.01 | locus YLR268W, strain sec22, stronger effect = lower value 0.957 | locus YLR320W, strain mms22, stronger effect = lower value 1 | locus YLR330W, strain CHS5, stronger effect = lower value 1.02 | locus YLR342W, strain FKS1 (second series), stronger effect = lower value 1.01 | locus YLR342W, strain FKS1, stronger effect = lower value 1.02 | locus YLR357W, strain rsc2, stronger effect = lower value 1.04 | locus YLR370C, strain arc18, stronger effect = lower value 1.04 | locus YLR371W, strain rom2, stronger effect = lower value 0.979 | locus YLR384C, strain iki3, stronger effect = lower value 1.02 | locus YLR418C, strain cdc73, stronger effect = lower value 0.998 | locus YML016C, strain PPZ1, stronger effect = lower value 0.999 | locus YML032C, strain rad52, stronger effect = lower value 0.982 | locus YML120C, strain ndi1, stronger effect = lower value 1.03 | locus YML124C, strain tub3, stronger effect = lower value 0.996 | locus YMR058W, strain fet3, stronger effect = lower value 1.02 | locus YMR078C, strain ctf18, stronger effect = lower value 0.996 | locus YMR125W, strain sto1, stronger effect = lower value 1.07 | locus YMR129W, stronger effect = lower value 1.04 | locus YMR205C, strain PFK2, stronger effect = lower value 1.02 | locus YMR223W, strain ubp8, stronger effect = lower value 1 | locus YMR231W, strain pep5, stronger effect = lower value 1.03 | locus YMR307W, strain GAS1, stronger effect = lower value 1.06 | locus YNL067W, strain RPL9B, stronger effect = lower value 1.01 | locus YNL071W, strain lat1, stronger effect = lower value 1.04 | locus YNL153C, strain GIM3, stronger effect = lower value 1.02 | locus YNL183C, strain NPR1, stronger effect = lower value 0.995 | locus YNL209W, strain ssb2, stronger effect = lower value 1.03 | locus YNL233W, strain BNI4, stronger effect = lower value 0.991 | locus YNL248C, strain rpa49, stronger effect = lower value 1.02 | locus YNL250W, strain rad50, stronger effect = lower value 0.96 | locus YNL271C, strain bni1, stronger effect = lower value 0.984 | locus YNL298W, strain CLA4, stronger effect = lower value 0.994 | locus YNL307C, strain MCK1, stronger effect = lower value 0.996 | locus YNL322C, strain KRE1 (second series), stronger effect = lower value 1.03 | locus YNL322C, strain KRE1, stronger effect = lower value 1.01 | locus YNR049C, strain mso1, stronger effect = lower value 1.03 | locus YNR052C, strain pop2, stronger effect = lower value 0.985 | locus YOL012C, strain htz1 0.834 | locus YOL147C, strain pex11, stronger effect = lower value 1 | locus YOR001W, strain rrp6, stronger effect = lower value 1.03 | locus YOR061W, strain CKA2, stronger effect = lower value 0.996 | locus YOR069W, strain VPS5, stronger effect = lower value 0.991 | locus YOR070C, strain gyp1, stronger effect = lower value 1.04 | locus YOR080W, strain dia2, stronger effect = lower value 1.02 | locus YOR083W, strain WHI5, stronger effect = lower value 0.979 | locus YOR106W, strain vam3, stronger effect = lower value 1.04 | locus YOR136W, strain idh2, stronger effect = lower value 0.971 | locus YOR144C, strain elg1, stronger effect = lower value 0.998 | locus YOR184W, strain ser1, stronger effect = lower value 1 | locus YOR231W, strain MKK1, stronger effect = lower value 1.05 | locus YOR265W, strain rbl2, stronger effect = lower value 1.01 | locus YOR270C, strain vph1, stronger effect = lower value 1.15 | locus YOR290C, strain snf2, stronger effect = lower value 1.04 | locus YOR316C, strain cot1, stronger effect = lower value 0.997 | locus YPL051W, strain arl3, stronger effect = lower value 1.04 | locus YPL055C, strain LGE1, stronger effect = lower value 1.01 | locus YPL078C, strain atp4, stronger effect = lower value 1.04 | locus YPL106C, strain sse1, stronger effect = lower value 1.07 | locus YPL240C, strain hsp82, stronger effect = lower value 1.02 | locus YPL241C, strain CIN2, stronger effect = lower value 1.01 | locus YPL256C, strain CLN2, stronger effect = lower value 1.08 | locus YPR119W, strain clb2, stronger effect = lower value 0.998 | locus YPR141C, strain kar3, stronger effect = lower value 0.99 | locus YPR163C, strain tif3, stronger effect = lower value 0.985 | locus YPR167C, strain met16, stronger effect = lower value 1.01 | strain wtn01, stronger effect = lower value 0.97

— PubChem BioAssay AID1159580 (chemical genetic matrix, 2015)
